Measurements from PubChem BioAssay AID623877 (Johns Hopkins Ion Channel Center, 2012).
Screen size: about 340,000 compounds; about 1,000 (0.29%) were called active.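 Rule for the calls: active = fluorescence-ratio B-score plate-corrected deviation score at least 3 library SD below zero, with starting fluorescence score within 5 deviations; inactive = the rest.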 For the sample, actives were picked, then their nearest neighbours and some compounds at random.

Target: Anoctamin-1 (Mus musculus) (UniProt Q8BHY3)
Sequence (Q8BHY3 whole entry, looked up): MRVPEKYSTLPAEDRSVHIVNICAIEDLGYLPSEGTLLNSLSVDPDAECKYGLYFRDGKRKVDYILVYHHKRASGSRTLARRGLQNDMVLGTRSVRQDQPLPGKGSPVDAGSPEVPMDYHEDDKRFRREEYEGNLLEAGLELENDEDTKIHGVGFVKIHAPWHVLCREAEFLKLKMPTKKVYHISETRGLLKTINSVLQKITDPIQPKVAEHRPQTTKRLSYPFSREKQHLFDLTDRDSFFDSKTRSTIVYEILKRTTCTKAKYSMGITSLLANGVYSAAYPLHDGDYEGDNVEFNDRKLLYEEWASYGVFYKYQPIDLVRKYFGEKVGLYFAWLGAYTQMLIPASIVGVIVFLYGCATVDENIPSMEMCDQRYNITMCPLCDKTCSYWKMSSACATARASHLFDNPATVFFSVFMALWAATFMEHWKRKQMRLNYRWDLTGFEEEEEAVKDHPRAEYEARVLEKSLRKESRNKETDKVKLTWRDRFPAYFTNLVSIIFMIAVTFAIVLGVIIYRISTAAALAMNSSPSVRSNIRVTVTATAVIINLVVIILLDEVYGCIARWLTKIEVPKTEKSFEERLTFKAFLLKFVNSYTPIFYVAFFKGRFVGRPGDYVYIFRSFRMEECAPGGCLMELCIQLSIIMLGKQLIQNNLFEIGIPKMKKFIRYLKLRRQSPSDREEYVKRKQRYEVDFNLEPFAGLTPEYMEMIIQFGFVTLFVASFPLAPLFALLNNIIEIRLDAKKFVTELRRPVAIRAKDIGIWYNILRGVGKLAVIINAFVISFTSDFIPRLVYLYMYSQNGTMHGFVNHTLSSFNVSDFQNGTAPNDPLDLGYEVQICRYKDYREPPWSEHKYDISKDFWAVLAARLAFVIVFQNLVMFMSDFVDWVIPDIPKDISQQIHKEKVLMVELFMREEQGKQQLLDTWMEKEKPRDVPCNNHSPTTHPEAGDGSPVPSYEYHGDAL
Test: TMEM16A chloride channel activators or potentiators, primary screen, cell-based, HTS (AID 623877);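 for B-score: channel opened by trigger with iodide after compound preincubation; score built on the fluorescence ratio of max minus min over baseline; more negative score means more quench and so TMEM16A activation or potentiation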
Conditions: HEK293 TMEM16A/YFP-H148Q/I152L, iodide quench fluorescence, at 10 µM; active compounds read low

Compound | B-score
CC(=O)OCC(COC(C)=O)OC(C)=O | inactive
CCNC(=O)NC(=O)C(C)OC(=O)c1cc(S(=O)(=O)N2CCCCCC2)ccc1OC (stereo unspecified) | inactive
CCNC(=O)N1CCCC(C(=O)c2ccc(-c3ccccc3)cc2)C1 (stereo unspecified) | inactive
N#CCSc1nn(-c2ccc(F)cc2)c(=S)s1 | inactive
Cc1ccc(OCCCC(=O)Nc2ccc3c(c2)OCCO3)cc1 | inactive
COc1ccc(OC)c(NC(=O)CSc2nc(N)c(-c3ccccc3)c(=O)[nH]2)c1 | inactive
O=C(O)c1cccc2c1C(=O)N(C1CCCCC1)C2 | inactive
C#CCOCCOCCOCCNc1nc(N2CCN(C(=O)Cn3cc(CCO)nn3)CC2)nc(N2CCN(C(=O)Cn3cc(CCCN=C(N)N)nn3)CC2)n1 | inactive
COc1ccc(Cl)cc1NC(=O)Cn1nc(-c2ccc(C)cc2)n(C)c1=S | inactive
COc1ccc(NC(C(=O)Nc2cccc(C(C)=O)c2)c2ccccc2)cc1 (stereo unspecified) | inactive
COc1ccc(CNC(=O)c2nnn(CC(=O)Nc3cc(C)cc(C)c3)c2N)cc1 | inactive
O=[N+]([O-])c1ccc(NS(=O)(=O)c2ccccc2)c(Cl)c1 | inactive
CCOC(=O)c1c(CC(C)C)csc1/N=C/C1=C(O)CCCC1=O | inactive
Cc1cccc(Oc2c([N+](=O)[O-])c(=O)n(C)c3ccccc23)c1 | inactive
COc1ccc(Cn2c(O)c(/C=C3/C=CC=N3)c(=O)[nH]c2=O)cc1 | -5.62 (active)
Cc1ccccc1NC(=O)c1nn(-c2ccc(F)c(F)c2)ccc1=O | inactive
Cc1cc(C)n2nc(C(=O)NC(C)(C)C)nc2n1 | -4.58 (active)
O=C(Nc1cccc([N+](=O)[O-])c1)Nn1cnnc1 | inactive
C#CCOCCOCCOCCNc1nc(N2CCN(C(=O)CCCCCCCCCCNC(=O)[C@H]([C@@H](C)CC)n3cc(CCCCN=C(N)N)nn3)CC2)nc(N2CCN(C(=O)CCCCCCCCCCNC(=O)[C@H](CO)n3cc(CCCSC)nn3)CC2)n1 | -27.8 (active)
C#CCOCCOCCOCCNc1nc(N2CCN(C(=O)CCCCCCCCCCNC(=O)[C@H](CCCCN)n3cc(C)nn3)CC2)nc(N2CCN(C(=O)CCCCCCCCCCNC(=O)[C@H](CO)n3cc(CCCSC)nn3)CC2)n1 | -13.2 (active)
O=C(CN1CCN(S(=O)(=O)c2cccc(Cl)c2)CC1)N1CCCCC1 | inactive
CN(c1ccc(OCC(=O)OCC(=O)Nc2cccc([N+](=O)[O-])c2)cc1)S(=O)(=O)c1ccc(F)cc1 | inactive
Cc1cc(C)c(-c2c(O)c3ccccc3n(C)c2=O)c(C)c1 | inactive
CC(=O)C[C@H](O)CC(=O)[C@@H]1OC(=O)[C@@H](C)C/C=C\Cc2ccccc21 | inactive

Compound | B-score
CC(C[N+](C)(C)C)OC(N)=O (stereo unspecified) | inactive
COc1ccc(COC(=O)NC(C(=O)O)c2ccccc2)cc1 (stereo unspecified) | -15.7 (active)
C=CC[C@H](CC(=O)OC(C)(C)C)C(=O)OC[C@H]1CCCN1C(=O)[C@H](CC=C)CC(=O)N(CCO)Cc1ccccc1 | -5.89 (active)
O=C(O)CC1(CC(=O)Nc2cccc(C(F)(F)F)c2)CCCC1 | inactive
C=CCSc1nnc(N2C(=O)C(O)=C(C(=O)c3ccco3)C2c2ccc(F)cc2)s1 (stereo unspecified) | -5.81 (active)
Cc1ccc(-c2nn(-c3ccccc3)cc2C(=O)NC2CCC(O)CC2)cc1 (stereo unspecified) | inactive
O=S(=O)(NC(=S)Nc1ccccc1)c1ccc(F)cc1 | inactive
O=C(CSc1nncs1)NC1CCCc2ccccc21 (stereo unspecified) | inactive
Cc1noc(/C=C/c2ccco2)c1S(=O)(=O)N1CCC(C(=O)Nc2ccc(Cl)cn2)CC1 | inactive
CN(C)S(=O)(=O)c1ccc(C(=O)NCCN=C2NS(=O)(=O)c3ccccc32)cc1 | inactive
CCc1nnc(NC(=O)CSc2nc(SC)ns2)s1 | inactive
C#CCOCCOCCOCCNc1nc(N2CCN(C(=O)Cn3cc(CCO)nn3)CC2)nc(N2CCN(C(=O)[C@H](CCCCN)n3cc(CCCC)nn3)CC2)n1 | inactive
O=C(NCCN1CCCC(O)C1)c1cc(COc2c(F)cccc2F)on1 (stereo unspecified) | inactive
Cc1ccc(S(=O)(=O)NC(C(=O)N2CCOCCOCCOCCOCC2)c2ccccc2)cc1 (stereo unspecified) | inactive
Nc1nc(NC(=O)/C=C/c2ccccc2)nn1-c1ccccc1 | inactive
O=C(Nc1ccccc1-c1nnn(CC(=O)N2CCN(c3ccccc3)CC2)n1)c1cccs1 | inactive
CC(C)(C)Nc1nc(-c2ccccn2)nc2ccccc12 | inactive
Nn1c(SCC(=O)NC2CCCc3ccccc32)nnc1C1CC1 (stereo unspecified) | inactive
C/C=C/C(=O)OCc1csc(CC(=O)Nc2ccccc2C)n1 | inactive
COC(=O)/C=C\C(=O)Nc1cccc([N+](=O)[O-])c1 | -4.72 (active)
O=C(CN1CCN(Cc2ccc(F)cc2Cl)C1=O)NCc1cccs1 | inactive
COc1ccc(C(=O)N(C)Cc2ccc(OC)c(OC)c2OC)cc1S(=O)(=O)N1CCOCC1 | inactive
CCOc1cc(C(=O)N(Cc2ccccc2)c2ccc(C)cc2)ccc1OCC(=O)N1CCOCC1 | inactive
Cc1ccccc1CSc1nnc(Cn2c(=O)sc3ccccc32)n1C | inactive

Compound | B-score
CCn1cc(CNC(=O)c2cc([N+](=O)[O-])c(C)c([N+](=O)[O-])c2)cn1 | inactive
CN(C)S(=O)(=O)c1ccc(N2CCCC2)c(C(=O)NCc2ccccc2)c1 | inactive
OCC(O)C1OCOC(C(O)CO)C1O (stereo unspecified) | inactive
CCOc1cc(/C=C2/N=C(c3ccc(C(C)(C)C)cc3)OC2=O)cc(Cl)c1OS(C)(=O)=O | inactive
C/C(=N\NS(=O)(=O)c1cccc([N+](=O)[O-])c1)c1cc2ccccc2o1 | inactive
CCOC(=O)c1sc(/N=C/C2=C(O)CC(C)(C)CC2=O)c(C(=O)OCC)c1C | -35.4 (active)
COc1ccc(OC)c(Nc2nc3ccccc3n3cnnc23)c1 | inactive
Cc1ccccc1-n1c(SCC(=O)NCc2cccs2)nnc1-c1ccncc1 | -9.87 (active)
Cn1c(=O)n(C)c2cc(S(=O)(=O)N3CCCc4ccccc43)ccc21 | inactive
Cc1cc2c(cc1C)N(C(=O)CN1C(=O)c3ccccc3C1=O)C(C)(C)c1ssc(=S)c1-2 | -9.51 (active)
COC(=O)c1ccc(C(NC(=O)OCc2ccccc2)/C(F)=C/[C@@H](C)C(=O)O)cc1 (stereo partly specified) | inactive
COc1cc(C)c(C)cc1S(=O)(=O)N1CCCc2ccccc21 | -10.8 (active)
COc1ccc(N2CCN(C(=S)Nc3ccc(S(N)(=O)=O)cc3)CC2)cc1 | inactive
CC(=O)OC(C)C[N+](C)(C)C (stereo unspecified) | -7.27 (active)
CCN1CCN(C(=O)C2CCCN(S(=O)(=O)c3ccc(OC)c(OC)c3)C2)CC1 (stereo unspecified) | inactive
Cc1cccc(C)c1NC(=O)C1CCCN1C(=O)OC(C)(C)C (stereo unspecified) | inactive
O=C1c2cccc3cccc(c23)N1CN1CCN(c2ccccn2)CC1 | inactive
CC(=O)Oc1ccc(OC(C)=O)c2c1C1C=CC2CC1 | inactive
COC1=NC2=NCCN2C(OC)=N1 | inactive
CCCC(C)n1[nH]c(=O)c2c(C)cc(C)nc21 (stereo unspecified) | inactive
Cc1cccc(CC(=O)Nc2c3c(nn2-c2cccc(Cl)c2)CS(=O)C3)c1 (stereo unspecified) | inactive
N#CCC(=O)N/N=C/c1ccc(SCC(=O)Nc2ccccc2)o1 | inactive
O=C1c2ccccc2S(=O)(=O)c2cc(N3CCN(c4ccccn4)CC3)ccc21 | -5.73 (active)
